This passage reports sensor-assay potency score (higher = more potent) results from the OligoGym collection.
Further: reference of the scale not given here.

The target of one test is CT47A1. The test can be described thus: pooled miR-30 sensor sort-seq; sequence = guide strand. The note with it: shRNA.
Consider TTGTTCTTTCTCTTCCTCGCCT, for which the sensor-assay potency score (higher = more potent) turned out to be 0.277.

Regarding TGTTCTTTCTCTTCCTCGCCTG, the sensor-assay potency score (higher = more potent) came to 0.234.

For TTGACGGTTCTCTATGAGGATG, the sensor-assay potency score (higher = more potent) was -1.48.

On to TTGTTTTCTGCATCCTTCTCTT, for which the sensor-assay potency score (higher = more potent) was -0.0876.

Take TCTGCGTCTGGTTCCTCTGTGG: the sensor-assay potency score (higher = more potent) is -0.289.

With TTCCTCGCCTGCAGCATCTTGG, the sensor-assay potency score (higher = more potent) is -0.775.

Consider TATCTGAGTCCTCCTCGGCGCT, for which the sensor-assay potency score (higher = more potent) was -1.49.

TCACCTTGTTTTCTGCATCCTT: the sensor-assay potency score (higher = more potent) came out at 0.106.

In the case of TGCATCCTTCTCTTTTTCTTGT, the sensor-assay potency score (higher = more potent) is -0.624.

Another test addresses CTBP2. Described as above. The note with it: shRNA.
TTCGTTGAGATTGCAGTGCAAG: the sensor-assay potency score (higher = more potent) is -1.27.

For TAGAGTCCGCTGTCTCTTCCAC, the sensor-assay potency score (higher = more potent) was -0.12.

Regarding TTGCAGTGCAAGGAGACGCAGT, the sensor-assay potency score (higher = more potent) is -0.883.

For TTGCTTGCTGGTCTATTACTGA, the sensor-assay potency score (higher = more potent) was -0.788.

Regarding TTGAGATTGCAGTGCAAGGAGA, the sensor-assay potency score (higher = more potent) was -0.597.

Turning to TGCTGGTCTATTACTGACCAAG, the sensor-assay potency score (higher = more potent) was -1.63.

Turning to TACCTTCACAAATTCTGTCCAA, the sensor-assay potency score (higher = more potent) was -0.0172.

In the case of AATCGCTGTCTCTTGACTTTGT, the sensor-assay potency score (higher = more potent) came to 0.0201.

As to TTGCTGGTCTATTACTGACCAA, the sensor-assay potency score (higher = more potent) was -0.982.

As for TTTCCTGCGTCGACTGCGCGTC, the sensor-assay potency score (higher = more potent) is -0.459.

For TTCGGGGCATCTTTCAACGGAC, the sensor-assay potency score (higher = more potent) is -0.791.

For TTCTGTCCAATCGCTGTCTCTT, the sensor-assay potency score (higher = more potent) was -0.623.

For TAAAATATGACGCTGAATCCAA, the sensor-assay potency score (higher = more potent) was -0.138.

As to TCGTTTAGAACCTTCTCGTGGA, the sensor-assay potency score (higher = more potent) stood at 0.661.

As for ACAAATTCTGTCCAATCGCTGT, the sensor-assay potency score (higher = more potent) was -0.83.

Turning to TTATGTTCGTTGAGATTGCAGT, the sensor-assay potency score (higher = more potent) was -0.485.

AATTTCTTAAGCTTTCTGGGAT gave a sensor-assay potency score (higher = more potent) of 0.0586.

Regarding TATGGTAAAGTCATTGATGAGG, the sensor-assay potency score (higher = more potent) is -1.17.

Regarding TTCGTTTAGAACCTTCTCGTGG, the sensor-assay potency score (higher = more potent) is -0.189.

On to TCGCTGTCTCTTGACTTTGTGC, for which the sensor-assay potency score (higher = more potent) is -1.38.

On to TAAGGCTTTCTCGTCCACCAGG, for which the sensor-assay potency score (higher = more potent) is -0.686.

On to TTGTGAGTCACTGGGATGCCTC, for which the sensor-assay potency score (higher = more potent) is -1.08.

As for TATCCGCACGATCACTCTCAGG, the sensor-assay potency score (higher = more potent) is -1.62.

Another test addresses CTCFL. The test is described as above. The note with it: shRNA.
TTTCTTTGAAATATCCAGCTAC yielded a sensor-assay potency score (higher = more potent) of 0.55.

For TTGTATAAAAACATTTGTCTTT, the sensor-assay potency score (higher = more potent) was -0.651.

For the sequence TTAGAAGTTGCTTCTGTCGGAA, the sensor-assay potency score (higher = more potent) is -0.207.

On to TTGAGGAGCATTTCACACCTTA, for which the sensor-assay potency score (higher = more potent) was 0.0619.

TTTAGAAGTTGCTTCTGTCGGA had a sensor-assay potency score (higher = more potent) of 0.605.

Regarding TATCCTGCAACTCCACAGCTTC, the sensor-assay potency score (higher = more potent) was -1.14.

On to TTGAATTTGAAACTGTGAGAAC, for which the sensor-assay potency score (higher = more potent) was -1.1.

For TTTATGTTTCTTCTCACTCTGC, the sensor-assay potency score (higher = more potent) is -0.0954.
